Assay results as given in PubChem BioAssay (NCI).
Compounds without any hit were thinned out: in the full panel of roughly 83,000, 20% have a hit.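 Testing used 96-well plates and a 48-hour single-concentration exposure. Example: -40 means 40% of the starting cells died.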 Active and inactive are the calls of the source. How the source made its calls: active means growth percent below 10; inactive means the rest.

System: MDA-MB-468 breast
Assay: NCI-60 one-dose screen, 48 h (100 = growth as untreated, 0 = no growth, -100 = all killed)
Conditions: 10 µM unless noted

Q: Which growth does the source give for `CC(=O)Nc1ccc2c(c1)Cc1c(F)c(F)c(F)c(F)c1-2` here?
A: 82.5% (inactive)

Q: With `COc1cc(C(=O)/C=C/c2c(-c3cccs3)nc3sc(C)cn23)cc(OC)c1OC` as the compound, how does the growth read?
A: -4.34% (active)

Q: How did the growth turn out when `CC(C)(C)OC(=O)CN1CCc2c(sc3ncnc(N/N=C/c4cccc5ccccc45)c23)C1` was run?
A: 34.3% (inactive)

Q: `COc1ccc2nc3cc(Cl)ccc3c(N3CCN(c4nccc(Nc5ccccc5)n4)CC3)c2c1` was tested. Which growth did it give?
A: 37.9% (inactive)

Q: With `COc1ccc(C2=NN(c3ccc(S(N)(=O)=O)cc3)C(c3ccc(Cl)cc3)C2)c(O)c1` (stereo not given) as the compound, how does the growth read?
A: 61.7% (inactive)

Q: With `CCOC(=O)n1cc(-c2nonc2-c2cn(C)c3ccc(OC)cc23)c2cc(F)ccc21` as the compound, how does the growth read?
A: 87.3% (inactive)

Q: `COc1ccc(F)cc1/C=C/C(=O)/C=C(/C=C/c1cc(F)ccc1OC)OB(F)F` was tested. Which growth did it give?
A: 31.5% (inactive)

Q: With `CC1=CC(=O)OC1C/C=C(\C)CCC1[C@@]2(C)CCC[C@@](C)(C(=O)O)C2CC[C@@]1(C)O` (stereo not given in full) as the compound, how does the growth read?
A: 102% (inactive)

Q: Which growth does the source give for `COc1ccc(C2CC(c3cccc(OCCCCOc4cccc(C5=NOC(c6ccc(OC)cc6)C5)c4)c3)=NO2)cc1` (stereo not given) here?
A: 112% (inactive)

Q: How did the growth turn out when `CCOc1ccc(C(=O)NCC(C)C)cc1` was run?
A: 105% (inactive)

Q: Which growth does the source give for `c1cc[n+](C2c3ccccc3C([n+]3ccccc3)c3ccccc32)cc1` (stereo not given) here?
A: -37.4% (active)

Q: How did the growth turn out when `CCOC(=O)c1c2c(n3ccc(NC(=O)CCN4CCOCC4)cc13)C(=O)c1ncccc1C2=O` was run?
A: 49.7% (inactive)

Q: Which growth does the source give for `COc1cc(C2CC(c3ccc4c(c3)OCO4)=NN2C(C)=O)cc(OC)c1OC` (stereo not given) here?
A: -26.8% (active)

Q: How did the growth turn out when `CCCOc1ccc2nc(NC(=O)OC)[nH]c2c1` was run?
A: -3.99% (active)

Q: Which growth does the source give for `C/C(=C(/c1ccc(Cl)cc1)c1ccc(OCCN2CCCCC2)cc1)c1ccccc1` here?
A: 90.6% (inactive)

Q: Which growth does the source give for `O=C1OCC2=C1C(c1ccc3c(c1)OCO3)CC(=O)N2c1cccc(Cl)c1` (stereo not given) here?
A: 88.1% (inactive)

Q: With `O=C1NN(c2ccccc2)C(c2cccnc2)=N/C1=C\c1cccnc1` as the compound, how does the growth read?
A: 90% (inactive)

Q: `COc1ccc(C2=CC(c3cc(OC)c(OC)c(OC)c3)n3ncnc3N2)cc1` (stereo not given) was tested. Which growth did it give?
A: 32.2% (inactive)

Q: With `CCCCCCC(C)N(CC(C)(C)O)C(=O)c1ccc([N+](=O)[O-])cc1` (stereo not given) as the compound, how does the growth read?
A: 96.1% (inactive)

Q: With `CCOC(=O)C(=O)CC(=O)N1C(=S)NC(=O)C1CC(C)C` (stereo not given) as the compound, how does the growth read?
A: 85.1% (inactive)

Q: How did the growth turn out when `Cc1cc(C)cc(NC(=O)Cn2nncc2CN2C(=O)CSC2=O)c1` was run?
A: 97% (inactive)

Q: With `CCOC(=O)C(O)C(O)C(=O)OCC` (stereo not given) as the compound, how does the growth read?
A: 102% (inactive)

Q: With `Cc1cc(N/N=C/c2nc(-c3ccccc3)oc2C)c2cc(Br)ccc2n1` as the compound, how does the growth read?
A: 35.7% (inactive)

Q: `COc1ccc(-c2[nH]ncc2/C=C/c2cc(C(F)(F)F)[nH]c(=O)n2)cc1` was tested. Which growth did it give?
A: 96.1% (inactive)

Q: Which growth does the source give for `COc1cccc(/C=C2\Oc3cc(OCCN4CCCC4)ccc3C2=O)c1` here?
A: 82.8% (inactive)

Q: Which growth does the source give for `O=C1C(Cl)=C(Nc2ccccc2)C(=O)C(Cl)=C1Nc1ccccc1` here?
A: 102% (inactive)

Q: For `COc1cc(Cn2c(-c3ccccc3)c(Cl)c3c2-c2oncc2CC3)cc(OC)c1`, which growth is on record?
A: 114% (inactive)

Q: With `CCOC(=O)CC1CSC(N/N=C/c2ccc(F)c(Br)c2)=N1` (stereo not given) as the compound, how does the growth read?
A: 116% (inactive)

Q: For `O=C(NC1CCN(Cc2ccccc2)CC1)c1cc(-c2ccncc2)nc2ccc(Cl)cc12`, which growth is on record?
A: 12.8% (inactive)

Q: How did the growth turn out when `COc1nc(N(C)O)nc(N(C)O)n1` was run?
A: 29.4% (inactive)

Q: How did the growth turn out when `C[C@H]1[C@H]2[C@H]3CC[C@@H]4[C@@]5(C)CC[C@H](O)C(C)(C)[C@@H]5CC[C@@]4(C)[C@]3(C)CC[C@]23CO[C@]1(C)[C@@H](C(=O)/C=C\c1cccnc1)C3` was run?
A: 20.5% (inactive)

Q: For `COC(=O)c1ccc(-n2cc(CCCOS(=O)(=O)c3ccc(F)cc3)nn2)cc1`, which growth is on record?
A: 108% (inactive)

Q: `COc1ccccc1CNc1c2ccccc2nc2ccccc12` was tested. Which growth did it give?
A: 28.3% (inactive)

Q: Which growth does the source give for `O=C(CCc1nnc(Cn2cnc3nc[nH]c3c2=O)o1)c1nc2ncccc2[nH]1` here?
A: 102% (inactive)

Q: `Cc1ccc(/C=C2/C(=O)N(C)c3ccc(S(=O)(=O)Nc4ccc(C(C)(C)C)cc4)cc32)s1` was tested. Which growth did it give?
A: 63.1% (inactive)

Q: `O=[N+]([O-])c1cc(Cl)c2[nH]c3c(Cl)cc([N+](=O)[O-])cc3c2c1` was tested. Which growth did it give?
A: -17.9% (active)

Q: For `CNC(=O)c1cc(-c2ccc(NC(=S)Nc3cc(C(F)(F)F)cc(C(F)(F)F)c3)cc2)nc2cccnc12`, which growth is on record?
A: -8.04% (active)

Q: How did the growth turn out when `N#Cc1c(N)nc2c(c(-c3ccc(Cl)cc3)nn2-c2ccccc2)c1C#N` was run?
A: 90.1% [100 µM] (inactive)

Q: How did the growth turn out when `COc1ccc(-c2nc(SCCC(C)C)nc(N/N=C\c3cccc(Cl)c3)c2C#N)cc1` was run?
A: 95.9% (inactive)

Q: Which growth does the source give for `O=C(Cn1cc(CSc2nc3ccccc3o2)nn1)Nc1ccc(F)cc1F` here?
A: 104% (inactive)
